Assay [1] in a line: qHTS to identify inhibitors of the type 1 interferon - major histocompatibility complex class I in skeletal muscle: primary screen against the NCATS Mechanism Interrogation Plate v5.0 (MIPE) Libary (AID 1347411). Note: nearly all actives have a fitted effect of over 65% in size. Note: potency is the fitted concentration of half-maximal effect. Put shortly: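 Immortalized human C25cl48 myoblasts with HiBit knocked into endogenous HLA-B*08:01 were stimulated with 4.0 ng/ml IFN-beta and exposed to compounds (11-point 1:3 titration, top 46 uM final) for 24 hrs at 37 C; HiBiT lytic luminescence measured.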
(In qHTS, concentration-response curves come from the screen itself.)

A short description of assay [2]: NCATS anti-infectives library activity on HEK293 viability as a counter-qHTS vs the C. elegans viability qHTS (AID 1745854). Note: % is set by controls: 0 for no effect and ±100 for the full control effect. In a few lines:
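HEK293 cells, 1500 per well, exposed 24 hr at 37C in 5% CO2 to compounds in a 1:5 titration, up to 41.7 uM final. Viability read as CellTiter-Glo luminescence after 10 min at room temperature.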

The target in assay [3] is Glutathione peroxidase 1 (Homo sapiens) (UniProt P07203). The assay is described as follows: Primary qHTS Assay for Inhibitors of Recombinant Selenoprotein Glutathione Peroxidase 1 (GPX1) (AID 1845191). Note: nearly all actives have a fitted effect of over 65% in size. In a few lines: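 GR-coupled assay: compounds preincubated 30 min at room temperature with GPX1, then reaction started with CHP; final 10 nM GPX1, 1 mM GSH, 0.5 mM CHP, 0.5 mM NADPH, 100 nM GR, 0.01% BSA, pH 7.5 Tris buffer. NADPH fluorescence (340/450 nm) read at 0 and 15 min.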
Sequence of Glutathione peroxidase 1 (Homo sapiens) (P07203 whole entry, looked up): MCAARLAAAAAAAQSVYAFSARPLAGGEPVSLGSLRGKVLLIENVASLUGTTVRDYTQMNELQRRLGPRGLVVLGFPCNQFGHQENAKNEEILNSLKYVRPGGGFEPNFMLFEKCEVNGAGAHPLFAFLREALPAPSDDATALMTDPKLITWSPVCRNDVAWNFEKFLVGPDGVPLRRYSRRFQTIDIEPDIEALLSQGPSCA

Assay [4] deals with Phospholipid hydroperoxide glutathione peroxidase GPX4 (Homo sapiens) (UniProt P36969). The assay is described as follows: Primary qHTS Assay for Inhibitors of Recombinant Selenoprotein Glutathione Peroxidase 4 (GPX4) (AID 1845192). Note: nearly all actives have a fitted effect of over 65% in size. The following applies: outcome: dose series up to 50 µM unless noted. In a few lines: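 GR-coupled assay: recombinant GPX4 preincubated 30 min with compound at room temperature; final 200 nM GPX4, 1 mM GSH, 0.5 mM cumene hydroperoxide, 0.5 mM NADPH, 100 nM GR, 0.01% BSA, pH 7.5 Tris. NADPH fluorescence (340/450 nm) read at 0 and 15 min.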
Sequence of Phospholipid hydroperoxide glutathione peroxidase GPX4 (Homo sapiens) (P36969 whole entry, looked up): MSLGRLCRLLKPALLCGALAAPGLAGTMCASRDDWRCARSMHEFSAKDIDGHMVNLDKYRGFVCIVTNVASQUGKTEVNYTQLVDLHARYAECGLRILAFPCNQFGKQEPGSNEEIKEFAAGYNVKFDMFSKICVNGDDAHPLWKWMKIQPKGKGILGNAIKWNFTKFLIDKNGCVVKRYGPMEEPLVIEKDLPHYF

Assay [5] is described as follows: qHTS drug screen for cell cycle checkpoint inhibitors in PARPi-resistant BRCA-mutant ovarian cancer cell lines. (AID 1963452; calls by dose curve; note: potency is the fitted concentration of half-maximal effect). The conditions noted are these: PEO1/OlaR viability, CellTiter-Glo luminescence, 96 h; for Z-AUC: stronger effect = lower value. Put shortly: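 PEO1, PEO4 and PEO1/OlaR ovarian cancer cells, 600 per well, exposed 96 h at 37C to a dilution series. Viability read by CellTiter-Glo luminescence, normalized to DMSO and empty wells; activity summarized as Z-AUC.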

Assay [6] is described as follows: Primary qHTS for inhibitors of nuclear receptor binding SET domain protein 2 (NSD2) in an RCH-ACV wild type WT cells (2C) (AID 1645877). Note: nearly all actives have a fitted effect of over 70% in size. Note: potency is the fitted concentration of half-maximal effect.
Setting [7] is: measured here: PEO1 parental Z-AUC.

Inconclusive results are not listed. Activity calls are given as the source filed them. Unless noted, calls come from the whole dose curve; as a rule, active = well fitted curve in the direction sought with a large enough effect; inconclusive = small, poorly fitted or top-dose-only effect, or another doubt; inactive = no such curve, though single readings can be large; an effect the other way counts as inactive or inconclusive.

`O=C(Cc1ccccc1)Nc1nnc(CCSCCc2nnc(NC(=O)Cc3ccccc3)s2)s1`: the Potency entry in assay [1], in assay [2], in assay [3] and in assay [4] was “inactive” in each case. In addition, the Z-AUC in assay [5] is 1.43 (inactive); in assay [5] (setting [7]) it was 1.23; in assay [5] (measured here: PEO4 Z-AUC), 1.41.
As for `COC(=O)C1=C(C)NC(c2ncc(F)cc2F)=N[C@@H]1c1ccc(F)cc1Cl`, the Potency was 16.5 µM (active) in assay [1] and 18.6 µM (active) in assay [6]. In addition, the Potency entry in assay [3] and in assay [4] was “inactive” in each case. Besides, the Z-AUC is 1.3 (inactive) in assay [5], 1.02 in assay [5] (setting [7]) and 0.861 in assay [5] (measured here: PEO4 Z-AUC).
For the compound `CS(=O)(=O)c1ccc([C@@H](CC2CCCC2)C(=O)Nc2nccs2)cc1`, the Potency entry in assay [1], in assay [3] and in assay [4] was “inactive” in each case. In addition, the Z-AUC is 0.78 (inactive) in assay [5], 0.607 in assay [5] (setting [7]) and 0.595 in assay [5] (measured here: PEO4 Z-AUC).
Regarding `CC(C)C[C@H](NC(=O)[C@H](Cc1ccccc1)NC(=O)OCc1ccccc1)C(=O)C=O`, the Potency entry in assay [1], in assay [3] and in assay [4] was “inactive” each time. In addition, the Z-AUC was 0.592 (inactive) in assay [5], 0.57 in assay [5] (setting [7]) and 0.338 in assay [5] (measured here: PEO4 Z-AUC).
As to `O=C(Nc1cnccc1Cl)N1CCN(Cc2ccc3c(c2)OC(F)(F)O3)CC1`, the Potency result in assay [1], in assay [3] and in assay [4] was “inactive” throughout. Also, the Z-AUC in assay [5] is 0.437 (inactive); in assay [5] (setting [7]), 0.137; in assay [5] (measured here: PEO4 Z-AUC), 0.79.
`CC(C)Oc1ccc(-c2nn([C@@H](C)c3oc4ccc(F)cc4c(=O)c3-c3cccc(F)c3)c3ncnc(N)c23)cc1F`: the Potency result in assay [1], in assay [3] and in assay [4] was “inactive” in each case. The results for the Z-AUC in assay [5], in assay [5] (setting [7]) and in assay [5] (measured here: PEO4 Z-AUC) were 0.0255 (inactive), -0.265 and -0.0554, respectively.
For `CNS(=O)(=O)Nc1nccc(Cc2c(C)c3ccc(Oc4ncccn4)cc3oc2=O)c1F`, the Potency entry in assay [1], in assay [3] and in assay [4] was “inactive” in each case. The Potency in assay [5] is 2.75 µM (active). For the same compound, the Z-AUC in assay [5] (setting [7]) is -1.08; in assay [5] (measured here: PEO4 Z-AUC), -1.84.
With `Cn1nccc1Nc1nccc(-c2cc3c(s2)C(C)(C)N(CCN2CCOCC2)C3=O)n1`, the Potency entry in assay [1], in assay [3] and in assay [4] was “inactive” in each case.
Turning to `CN[C@@H](C)C(=O)N[C@H](C(=O)N1CCC[C@H]1C(=O)Nc1snnc1-c1ccccc1)C1CCCCC1`, the Potency result in assay [1], in assay [3] and in assay [4] was “inactive” in each case. In addition, the Z-AUC is 1.43 (inactive) in assay [5], 0.271 in assay [5] (setting [7]) and -0.618 in assay [5] (measured here: PEO4 Z-AUC).
As to `Nc1nc(OC(c2ccc(-c3cccc(F)c3)cc2)C(F)(F)F)cc(-c2ccc(C[C@H](N)C(=O)O)cc2)n1` (some centres not stated), the Potency entry in assay [1], in assay [3] and in assay [4] was “inactive” in each case. The values for the Z-AUC in assay [5], in assay [5] (setting [7]) and in assay [5] (measured here: PEO4 Z-AUC) were -0.825 (inactive), -0.615 and -0.247, respectively.
Consider `C=CC(=O)N1C[C@H](Nc2ncnc3[nH]ccc23)CC[C@@H]1C`, for which the Potency result in assay [1], in assay [6], in assay [3] and in assay [4] was “inactive” throughout. The Z-AUC is -0.649 (inactive) in assay [5], -0.501 in assay [5] (setting [7]) and -0.666 in assay [5] (measured here: PEO4 Z-AUC).
On to `CC1(C)SCCN(S(=O)(=O)c2ccc(OCC#CCO)cc2)[C@H]1C(=O)NO`, for which the Potency result in assay [1], in assay [3] and in assay [4] was “inactive” each time. Besides, the Z-AUC is 0.823 (inactive) in assay [5], 0.238 in assay [5] (setting [7]) and 0.33 in assay [5] (measured here: PEO4 Z-AUC).
As for `CCOCOC[C@H](C[C@H](C)C(=O)NO)NC(=O)c1ccc(Oc2ccccc2)cc1`, the Potency entry in assay [1], in assay [3] and in assay [4] was “inactive” each time. Besides, the Z-AUC in assay [5] is 0.6 (inactive); in assay [5] (setting [7]), 0.894; in assay [5] (measured here: PEO4 Z-AUC), 1.19.
As to `CC(=O)N1CCC(Nc2cc(C(=O)NC[C@H](O)CN3CCc4ccccc4C3)ncn2)CC1`, the Potency result in assay [1], in assay [3] and in assay [4] was “inactive” in each case. For the same compound, the values for the Z-AUC in assay [5], in assay [5] (setting [7]) and in assay [5] (measured here: PEO4 Z-AUC) were 0.665 (inactive), 0.224 and 0.188, respectively.
For `C[C@@H](O)[C@@H](C)Oc1nc(Nc2ccc(S(=N)(=O)C3CC3)cc2)ncc1C(F)(F)F` (some centres not stated), the Potency in assay [1] was 20.8 µM (active). The Potency result in assay [3] and in assay [4] was “inactive” in each case. For the same compound, the figures for the Z-AUC in assay [5], in assay [5] (setting [7]) and in assay [5] (measured here: PEO4 Z-AUC) were -1.04 (inactive), -0.0707 and -0.563, respectively.
Take `N[C@@H]1CN(c2c(F)cc3c(=O)c(C(=O)O)cn([C@@H]4C[C@@H]4F)c3c2Cl)CC12CC2`: the Potency result in assay [1] and in assay [6] was “inactive” in each case. In addition, the Z-AUC in assay [5] is 0.751 (inactive); in assay [5] (setting [7]), 0.374; in assay [5] (measured here: PEO4 Z-AUC) it was 0.877.
`O=C1S/C(=C\c2ccc(OCc3cccc(B(O)O)c3)cc2)C(=O)N1Cc1ccc(F)cc1`: the Potency result in assay [1], in assay [3] and in assay [4] was “inactive” throughout. The Z-AUC in assay [5] is 0.689 (inactive); in assay [5] (setting [7]) it was 0.417; in assay [5] (measured here: PEO4 Z-AUC), 0.814.
With `CN(CCOc1ccc(-c2ccc3c(c2)OCO3)cc1C(C)(C)C)CC(=O)O`, the Potency entry in assay [1], in assay [3] and in assay [4] was “inactive” each time. Further, the Potency in assay [6] is 20.9 µM (active). Besides, the values for the Z-AUC in assay [5], in assay [5] (setting [7]) and in assay [5] (measured here: PEO4 Z-AUC) were 0.446 (inactive), 1.02 and 1.29, respectively.
As to Ac-PHSCN-NH2, the Potency result in assay [1], in assay [3] and in assay [4] was “inactive” throughout. The Potency in assay [6] was 23.5 µM (active). For the same compound, the values for the Z-AUC in assay [5], in assay [5] (setting [7]) and in assay [5] (measured here: PEO4 Z-AUC) were -0.465 (inactive), 0.449 and 0.654, respectively.
Consider `CC(C)(CO)n1cc(C(=O)c2cncc(NC(=O)Cc3ccc(Cl)cn3)c2)c2cnc(N)nc21`, for which the Potency result in assay [1], in assay [6], in assay [3] and in assay [4] was “inactive” in each case. Further, the Z-AUC in assay [5] was -0.173 (inactive); in assay [5] (setting [7]), 0.879; in assay [5] (measured here: PEO4 Z-AUC), 0.771.

The record behind these values is PubChem BioAssay (NCATS).
